Compound activity (PubChem)
MITF act: MITF TRPM1 promoter activation in melanoma cells. SK-MEL-5 TRPM1-promoter luciferase, 24 h; % of positive control, neutral wells = 0. activation, % at 12.5 µM. hit rate 0.75% among 300,000;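 active means mean activation of at least 80% with every replicate also reaching 80%; inconclusive means mean reaches 80% but some replicate falls short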;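 further: 0% = neutral control wells and 100% = parthenolide positive control wells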
esBAF inh: inhibitors of esBAF chromatin remodeling in mouse ES cells; Bmi1-luciferase knock-in reporter, 24 h; 100% = twice the neutral-well signal; reporter increase, % at 12.5 µM; hit rate 2% among 350,000; AID 602393; in the data active means activation above about 40%; inconclusive means no clear call, values can overlap the other calls;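 further: 0% = median of the plate's neutral control wells and 100% = double that signal; a rise in the Bmi1 reporter signal indicates esBAF inhibition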
Ecoli rRNA inh: inhibits bacterial ribosomal RNA function over humanized ribosomes. E. coli WT GFP vs humanized-ribosome RFP mutants, fluorescence, 24 h; active compounds read low; DMSO median 0, no signal -100. GFP signal change (wild-type ribosome), % (concentration not given with the values). hit rate 1.6% among 350,000. AID 720706;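 active means significant combined selectivity score with lowered wild-type GFP, culture density cut under 30%, mutant RFP and density less affected; inactive means any of these conditions unmet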
MLL AF4-AF9 inh: MLL-AF4/AF9 protein interaction inhibition. inhibition, % at 10 µM. P42568. hit rate 0.47% among 350,000. AlphaScreen, biotin-AF4 peptide binding to FLAG-AF9;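 active means every replicate reaching a set inhibition limit, whatever the replicate mean, cut at about 25% in these data; inconclusive means mean inhibition reaches that limit but some replicates miss it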;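 further: 0% = plate neutral control median and 100% = total signal loss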
Target sequence (P42568 whole entry, looked up): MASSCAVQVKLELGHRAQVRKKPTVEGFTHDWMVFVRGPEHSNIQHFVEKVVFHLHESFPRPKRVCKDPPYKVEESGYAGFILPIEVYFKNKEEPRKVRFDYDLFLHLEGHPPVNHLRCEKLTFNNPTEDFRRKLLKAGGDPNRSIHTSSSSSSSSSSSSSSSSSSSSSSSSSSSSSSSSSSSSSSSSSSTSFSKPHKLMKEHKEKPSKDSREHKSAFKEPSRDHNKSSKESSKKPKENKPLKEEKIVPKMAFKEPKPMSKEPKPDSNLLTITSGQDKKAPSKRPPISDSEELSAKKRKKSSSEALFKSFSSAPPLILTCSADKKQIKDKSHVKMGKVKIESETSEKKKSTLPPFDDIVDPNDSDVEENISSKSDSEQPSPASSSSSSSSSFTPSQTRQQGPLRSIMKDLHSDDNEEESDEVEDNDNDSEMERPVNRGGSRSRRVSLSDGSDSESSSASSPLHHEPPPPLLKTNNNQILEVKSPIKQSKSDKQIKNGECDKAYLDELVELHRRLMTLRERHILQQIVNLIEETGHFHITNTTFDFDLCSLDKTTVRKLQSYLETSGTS
Wnt act: Wnt/beta-catenin pathway activation | Wnt/beta-catenin reporter cell assay, activator, plate reader | activation, % at 9.35 µM | hit rate 1.2% among 300,000; in the data active means activation above about 30%, passing the limit was not always enough; inconclusive means no clear call, values can overlap the other calls;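 further: 0% = neutral control wells and 100% = positive control wells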
AID977621: growth inhibition of wild-type GFP E. coli, dose response, H69 mutant RFP, cherry-pick; E. coli wild-type GFP strain growth, fluorescence, 24 h; activity change, negative = inhibition at 50 µM; shares compounds with Ecoli rRNA inh; 1,900 tested, under 10 active; AID 977621;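 active means Wild-type ribosome reporter drop at least double the humanized mutant ribosome reporter drop, growth loss under a set limit; inconclusive means no clear call, values can overlap the other calls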;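 further: wild-type GFP and H69 mutant RFP strains grown together 50/50 in each well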
AID977628: growth of wild-type and h24-humanized E. coli strains – h24 mutant RFP vs wild-type GFP, cherry-pick, dose response | E. coli WT GFP strain growth, fluorescence, 24 h | shares compounds with Ecoli rRNA inh | AID 977628 | 1,900 tested, under 10 active | activity change, negative = inhibition at 50 µM;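 active means compound lowering the normal-ribosome reporter at least twice as much as the humanized-ribosome reporter, growth loss under a set limit; inconclusive means no clear call, values can overlap the other calls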;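 further: wild-type GFP and h24 humanized RFP strains co-cultured 1 to 1 per well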
An asterisk follows results filed as active; ? = inconclusive; / = not tested or not shown. Only some compounds are listed: those with a hit (about 3.7% of all), similar ones and a draw of the others.

SMILES	MITF act	esBAF inh	Ecoli rRNA inh	MLL AF4-AF9 inh	Wnt act	AID977621	AID977628
CCCCNC(=O)C[C@@H]1C[C@@]2(C(=O)OC)CCCCC=C2N(Cc2ccccc2)C1=O	/	/	-21.5*	-3.0	-3.0	-5.45	/
O=C(c1ccc(CS(=O)(=O)c2ccccc2)o1)N1CCN(c2ncccn2)CC1	/	-1.3	1.1	4.1	-4.3	/	/
CCN(CC)S(=O)(=O)c1ccc(N2CCCC2)c(NC(=O)c2ccccc2OC)c1	-18.7	/	-20.6*	-11.0	0.4	-16.1	-9.85
CN(C)CC(=O)N[C@@H]1CC[C@@H](CCNC(=O)Nc2ccc(Cl)cc2)O[C@H]1CO	/	5.7	-27.6*	10.5	/	/	?
S=c1nc(-c2cccc(Br)c2)[nH][nH]1	15.0	0.4	-20.2*	3.4	2.4	-7.43	-8.15
N#Cc1ccsc1NC(=O)CSc1nnc(NC2CC2)s1	/	-3.4	-11.7*	-4.9	-3.8	-13.2	-8.72
Cc1ccc(C)c(NC(=O)C2(C)CCCN2C(=O)C(C)C)c1 (stereo not given)	/	-0.7	10.7	0.6	-4.6	/	/
O=S(=O)(Cc1ccccc1)N1CCCCN2[C@@H](CO)[C@H](c3ccc(C#Cc4ccccc4)cc3)[C@@H]2C1	/	/	-47.2*	4.4	/	/	?
Cc1nc(-c2ccccn2)nc(SCC(=O)N2CCOCC2)c1Cl	/	/	/	1.1	0.8	/	/
O=C(COC(=O)c1ccc(O)cc1)Nc1ccccc1	1.1	3.3	-21.3*	-3.6	3.6	-5.03	-0.613
Cc1ccc(NC(=O)c2ccc3ncsc3c2)cc1S(=O)(=O)N(C)C	/	/	-23.3*	1.2	2.2	-4.69	/
O=C(O)C1CC(O)CN1S(=O)(=O)c1ccc2ccccc2c1 (stereo not given)	0.7	-2.0	4.8	-1.7	0.4	/	/
N=C(N)N=Nc1c(O)[nH]c2ccc(Br)cc12	0.4	/	/	/	0.7	/	/
COc1cccc(S(=O)(=O)N[C@@H]2C=C[C@H](CC(=O)NCc3ccc(F)cc3)O[C@H]2CO)c1	/	-0.4	2.8	-2.4	/	/	/
Cc1ccccc1CSc1nnc(-c2ccccn2)n1C	/	?	-20.9*	3.8	22.3	-7.18	?
CN(Cc1ccc([N+](=O)[O-])cc1)c1ccccc1	5.5	4.2	-25.6*	6.5	0.2	-8.74	-8.85
O=C(COC(=O)CNC(=O)c1ccc(F)cc1)Nc1cccc(S(=O)(=O)N2CCCC2)c1	-9.8	/	-18.2*	1.1	-1.9	-10.7	-3.88
Cc1nc(NCC2CCCO2)c2nnn(Cc3ccccc3Cl)c2n1 (stereo not given)	-9.1	-3.9	13.1	1.4	-2.3	/	/
O=C(NN=Cc1ccc(F)cc1)c1ccccc1NS(=O)(=O)c1cccs1	-5.7	4.0	-12.4	1.4	2.7	/	/
CC1(C(=O)Nc2ccc(Cl)c(Cl)c2)CCN1C(=O)CCC1CCCC1 (stereo not given)	/	-5.9	-2.6	-3.6	-1.1	/	/
CNC(=S)N(CCc1ccc(S(N)(=O)=O)cc1)C1CC(=O)N(c2ccccc2F)C1=O (stereo not given)	2.7	-2.3	1.6	1.6	-3.2	/	/
Cc1cccc(NC(=O)COc2cccc3c2CCNC3=O)c1	/	11.2	-18.5*	-1.3	0.4	-9.71	-10.4
CCN(CC)S(=O)(=O)c1cc(NC(=O)C(C)N2CCN(Cc3ccc4c(c3)OCO4)CC2)ccc1C (stereo not given)	15.3	/	-20.6*	13.3	-3.2	?	/
C/C=C/c1cnc2c(c1)C(=O)N([C@@H](C)CO)C[C@H](C)[C@H](CN(C)Cc1cncnc1)O2	/	-9.6	1.6	-20.1	/	/	/
Cc1cc(C)c(C)c(S(=O)(=O)N[C@@H](C)C(=O)OCC(=O)NC2CCCC(C)C2C)c1C (stereo not given in full)	20.5	3.7	-3.5	-4.0	-1.2	/	/
SMILES	MITF act	esBAF inh	Ecoli rRNA inh	MLL AF4-AF9 inh	Wnt act	AID977621	AID977628
COc1cccc(-c2ccc(SCc3ccccn3)nn2)c1	113.6*	/	-22.6*	1.1	?	/	?
C=C1c2cc3c(cc2NC(=S)N1Cc1ccccc1)OCO3	/	/	-27.0*	/	-1.8	-7.9	-3.83
Cn1c(CC2C(=O)Nc3ccc(Br)cc32)nc2ccccc2c1=O (stereo not given)	-4.8	6.6	-28.8*	6.6	-1.8	-1.92	3.71
CCn1nc(C)c(Br)c1-c1nc(CS(=O)(=O)c2ccsc2)no1	/	0.4	-34.2*	/	-2.3	-11.4	?
CC(C)CNc1nc(S(=O)(=O)c2ccccc2)c(Cl)s1	-5.2	7.1	-40.0*	2.8	-1.0	?	-9.25
CN(Cc1c(C(=O)N/N=C/c2cccc(O)c2)nnn1-c1nonc1N)c1ccccc1	-12.0	3.5	/	/	/	/	/
O=C(Nc1ccc(N2CCOCC2)nc1)c1ccc(C(F)(F)F)cc1	9.4	/	12.7	-0.5	-1.8	/	/
COCCNC(=O)C[C@H]1CC[C@@H]2[C@H](COc3ccc(NC(=O)COC)cc3C(=O)N2C)O1	/	2.2	4.4	0.9	/	/	/
Cc1ccc(C(=O)COC(=O)C(C)N2C(=O)C3C4CCC(C4)C3C2=O)cc1 (stereo not given)	3.6	4.1	-15.8	-7.5	7.2	/	/
CC(C)(C)NC(=O)C(c1ccncc1)N(Cc1ccc(F)cc1)C(=O)c1ccc(-c2ccccc2)[nH]1 (stereo not given)	8.1	/	-21.3*	13.1	-0.1	10.1	1.27
Cc1ccc(-n2nc3cc(C)c(N)cc3n2)cc1	1.1	/	/	/	/	/	/
O=C(CSc1nnc(-c2cccc(Br)c2)o1)NCC1CCCO1 (stereo not given)	/	-3.8	0.5	0.3	-0.5	/	/
Cn1cnc(S(=O)(=O)N[C@H]2C=C[C@H](CC(=O)N3CCN(c4ccccc4)CC3)O[C@@H]2CO)c1	/	-2.0	2.5	1.8	/	/	/
COc1ccc(C#Cc2ccc([C@@H]3[C@@H](CO)N4CCCCN(C(=O)Nc5ccccc5F)C[C@H]34)cc2)cc1	/	-1.9	-34.9*	3.1	/	-4.96	?
C[C@H]1CN([C@@H](C)CO)C(=O)c2cc(-c3ccncc3)cnc2O[C@@H]1CN(C)C(=O)NC1CCCC1	/	4.8	0.0	-3.5	/	/	/
CC(C)CN(C(=O)c1cc([N+](=O)[O-])cc([N+](=O)[O-])c1)C1CCS(=O)(=O)C1 (stereo not given)	-5.8	/	-16.4*	-1.4	3.0	-17.9	-6.36
CN(CC(=O)Nc1ccc(F)cc1)C(=O)COc1ccc([N+](=O)[O-])cc1Cl	-1.4	-3.4	-23.8*	1.9	-1.2	-16.4	-6.83
CCC1SC(CC)C(=O)N(CC(=O)NCc2ccc(F)cc2)C1=O (stereo not given)	-0.3	/	-9.1	-3.9	-1.5	/	/
Cc1ccc(NC(=O)c2ccccc2F)c(NC(=O)c2ccccc2F)c1	/	57.6*	-20.4*	-3.6	26.0	-15.6	-16.9
Cc1ccccc1-n1c(SCC(=O)N2CCCC2)nnc1-c1ccccn1	-13.4	-1.0	/	/	/	/	/
COc1ccccc1NS(=O)(=O)c1cc(NC(=O)CNC(=O)c2ccccc2)ccc1C	0.9	/	-20.0*	5.4	0.0	?	/
